Source: the supplement of paper PMC6555819

Tested on: RXRa DBDmut IVT, anti-RXR (DBD mutation: RXRa K156A/R161A, NR concentration 90 nM)
Assay: PBM binding z-score (relative to random genomic background probes); higher = stronger binding; sequences stand for … in GC…GCGATTGACAGCGTAGAATGAAGG
Procedure, shortened: (§1)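 Binding z-scores take random background probes as their reference. They come from custom Agilent 4×180K protein-binding microarrays incubated 1 h with ligand-free nuclear receptor dimers, with antibodies against each partner (one per run) detecting binding. Scanned fluorescence was regression-normalized.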

Sequence	PBM binding z-score
AATACAGGGCCACTAGGCCAGAGTAGGTACGAAT	-0.4
TCTTGTAAATCAGCAGGTTAAGAAAGCTGGCCAA	0.924
ACTATTAGTTGACTTAGGGCAACCGTTACGACGC	1.01
CAAACTAGGTCCCGAAAGGTCAAAGTCGAATGAC	1.4
CGTCCACGGTCAGCAGGTCAGTGAAAGCGACGTG	0.0347
ATCGAAAGGTCGGAGGTGAGTATACCCACCCGAA	0.388
GCTTACGGGTCAAAGGTTATTGCATGAATAGAAT	2.83
ATTCGGAGGACAAAGGTCAGAGCTACGCCAGTGA	0.937
GGTAGCAGGCCATTTGGGTCACTCAATGACGGGC	-0.513
GATACAGGGTCAGCTCGAGGCCAGAGTATGGAAA	1.23
GCTTGTAGATCAAGGTTAAGATAGACTAAGCTAA	0.0981
ACTATTAGATGAGACGAGGGCAACCGATAGGTTG	0.518
AATACAGGGTCAACGTAGGCCAGAGTACGCACAG	3.18
GCATGTAGGTAATACAAGGTGAAAGTCCGATTGT	-0.332
TCTATTAGTTGACGGGCAACCGACGAGTCCGTTT	1.46
GCTTTTAGATCAAGGTTAAGAAAGACTAAGCTAA	0.874
TCGAGTAGGTTACCAATGGGGCATTCTGCTTTCT	0.539
CCTAGCGGGCCAGGGTCACTCAAGCATTTCGCTT	-0.0113
GCTTGTAGATCAAGGATAAGAAAGACTAAGCTAA	-0.727
ATATGTAGGTTAAGGGTCATCCAGGTTGGTTCGC	1.99

Sequence	PBM binding z-score
ACAGACAGGTGAGTGAAGGTAACTCACCTGGACG	-0.647
CGAACTAGGTCAGAACAGGTCAGTGAAGGATGAT	1.03
TCCATTAGTTGAAGGGCAACCGACGAGTCCGTTT	1.9
CCTAGTTCGTCAAGGTCACACACGCTATAGGTAC	4.16
CCTATTAGTTGACCACAAGGGCAACCGAAGCTCG	0.553
CCTATTAGTTGACCATAAGGGCAACCGCAGCTCG	0.58
TCTGCTAGGTCAGTTGGTAAGCTAACGAGCTGCC	0.399
GCAGACAGGTGAAACGCAGGTAACTCAAGGTGGC	-0.708
CCTCGGAGGACAACAGGCGGTCAGAGCTGCCAGA	-0.164
TCTTGTAGATCAAAAGAGGTTAAGAAAGTGCGCT	0.343
CCTACTGGGCCAAAAAGGTCATTGAAGCCGATAA	0.615
CAAACTAGGTCACGGAAGGTCAAAGTCGAATGAC	2.45
AGAATGAGGTTGTACGTAGATCAGGGAAGAAAGT	0.679
GTATCAAGGTGAATAGGTCGTTGATGAGTAGGCG	0.056
AGAACGAGGGCACGCTGAGATGATAGCAGAGTAG	1.8
AGTCAAAGTTCATCTAGATAACGTAAGATATGCT	4.57
CGAACTAGGTCAGAACAGGAGAGTGAAGGATGAT	0.692
CAAACTAGGTGACCGGAAGGTCAAAGTCCGCATG	0.562
ACAGACAGGTGAGTGAAGGAAACTCAGCTGGACG	-0.324
ATCCCAAGGTGATCGTGAGGTCGTTGATACTAAC	0.515

Tested on: RXRa homodimer (NR concentration 180 nM)
Assay: as above
Procedure, shortened: as §1

Sequence	PBM binding z-score
AATACAGGGCCACTAGGCCAGAGTAGGTACGAAT	0.289
TCTTGTAAATCAGCAGGTTAAGAAAGCTGGCCAA	0.361
ACTATTAGTTGACTTAGGGCAACCGTTACGACGC	0.622
CAAACTAGGTCCCGAAAGGTCAAAGTCGAATGAC	6.66
CGTCCACGGTCAGCAGGTCAGTGAAAGCGACGTG	0.719
ATCGAAAGGTCGGAGGTGAGTATACCCACCCGAA	3.28
GCTTACGGGTCAAAGGTTATTGCATGAATAGAAT	9.29
ATTCGGAGGACAAAGGTCAGAGCTACGCCAGTGA	5.03
GGTAGCAGGCCATTTGGGTCACTCAATGACGGGC	0.775
GATACAGGGTCAGCTCGAGGCCAGAGTATGGAAA	4.4
GCTTGTAGATCAAGGTTAAGATAGACTAAGCTAA	1.04
ACTATTAGATGAGACGAGGGCAACCGATAGGTTG	0.632
AATACAGGGTCAACGTAGGCCAGAGTACGCACAG	6.81
GCATGTAGGTAATACAAGGTGAAAGTCCGATTGT	0.495
TCTATTAGTTGACGGGCAACCGACGAGTCCGTTT	0.417
GCTTTTAGATCAAGGTTAAGAAAGACTAAGCTAA	0.844
TCGAGTAGGTTACCAATGGGGCATTCTGCTTTCT	0.447
CCTAGCGGGCCAGGGTCACTCAAGCATTTCGCTT	3.72
GCTTGTAGATCAAGGATAAGAAAGACTAAGCTAA	-0.555
ATATGTAGGTTAAGGGTCATCCAGGTTGGTTCGC	6.92

Sequence	PBM binding z-score
ACAGACAGGTGAGTGAAGGTAACTCACCTGGACG	0.429
CGAACTAGGTCAGAACAGGTCAGTGAAGGATGAT	2.22
TCCATTAGTTGAAGGGCAACCGACGAGTCCGTTT	1.05
CCTAGTTCGTCAAGGTCACACACGCTATAGGTAC	4.74
CCTATTAGTTGACCACAAGGGCAACCGAAGCTCG	0.829
CCTATTAGTTGACCATAAGGGCAACCGCAGCTCG	0.711
TCTGCTAGGTCAGTTGGTAAGCTAACGAGCTGCC	0.543
GCAGACAGGTGAAACGCAGGTAACTCAAGGTGGC	0.523
CCTCGGAGGACAACAGGCGGTCAGAGCTGCCAGA	-0.341
TCTTGTAGATCAAAAGAGGTTAAGAAAGTGCGCT	1.35
CCTACTGGGCCAAAAAGGTCATTGAAGCCGATAA	5.31
CAAACTAGGTCACGGAAGGTCAAAGTCGAATGAC	7.3
AGAATGAGGTTGTACGTAGATCAGGGAAGAAAGT	0.32
GTATCAAGGTGAATAGGTCGTTGATGAGTAGGCG	1.81
AGAACGAGGGCACGCTGAGATGATAGCAGAGTAG	1.41
AGTCAAAGTTCATCTAGATAACGTAAGATATGCT	4.56
CGAACTAGGTCAGAACAGGAGAGTGAAGGATGAT	1.23
CAAACTAGGTGACCGGAAGGTCAAAGTCCGCATG	3.89
ACAGACAGGTGAGTGAAGGAAACTCAGCTGGACG	0.249
ATCCCAAGGTGATCGTGAGGTCGTTGATACTAAC	1.21
